# Measurements taken from PubChem BioAssay (NCATS).
# Records with an inconclusive call do not appear. A call without a number means that no potency is given here. Activity calls are given as the source filed them. Unless noted, calls come from the whole dose curve; as a rule, active = well fitted curve in the direction sought with a large enough effect; inconclusive = small, poorly fitted or top-dose-only effect, or another doubt; inactive = no such curve, though single readings can be large; an effect the other way counts as inactive or inconclusive.
# Key:
# [1] = Primary qHTS for inhibitors of La Crosse Virus (LACV) - induced cell death in SH-SY5Y cells (AID 1508616);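 note: top concentration of the series differs between compounds; higher means more rescue of cells from virus-induced death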
# Procedure, shortened: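 Rescue of virus-induced death was read as ATPLite luminescence after 6 days at 37C, scaled between DMSO wells with LACV and without virus. Cells were SH-SY5Y, 6000/well, infected at 0.01 MOI after compound addition.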
# [2] = target: Calcium and integrin-binding protein 1 (Homo sapiens) (UniProt Q99828); experiment: Validation qHTS for Identification of Calcium Integrin Binding protein 1 (CIB1) Competitor (AID 1508618); note: potency is the fitted concentration of half-maximal effect
# Chain of Calcium and integrin-binding protein 1 (Homo sapiens) (Q99828 whole entry, looked up): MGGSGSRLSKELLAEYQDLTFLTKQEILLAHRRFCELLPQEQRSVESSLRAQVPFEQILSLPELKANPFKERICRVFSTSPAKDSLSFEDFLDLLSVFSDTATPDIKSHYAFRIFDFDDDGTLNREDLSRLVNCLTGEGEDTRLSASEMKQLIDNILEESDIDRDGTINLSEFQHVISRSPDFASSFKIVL
# Procedure, shortened: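 CIB1-GST (1 uM final) in 5 mM HEPES pH 7.4, 125 mM NaCl, 5 mM CaCl2, 0.01% Tween20 was preincubated 15 min at room temperature with compound (up to 114 uM), then FITC-alphaIIb peptide (100 nM) added for 15 min; fluorescence polarization read.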
# [3] = target: Calcium and integrin-binding protein 1 (Homo sapiens) (UniProt Q99828); experiment: Primary qHTS for Identification of Calcium Integrin Binding Protein 1 (CIB1) Competitor (AID 1508620);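 note: GST tagged CIB1 binding a fluorescein labelled alphaIIb integrin peptide tracer; top concentration of the series differs between compounds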
# Procedure, shortened: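 Fluorescence polarization competition: CIB1-GST (1 uM final) preincubated with compound 15 min at room temperature, then FITC-labeled alphaIIb peptide (100 nM final) added for another 15 min. Polarization read at Ex 480/Em 540.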
# [4] = Primary qHTS for inhibitors of MERS-S pseudo-typed particle cell entry (AID 1479149; calls by dose curve; note: potency is the fitted concentration of half-maximal effect; nearly all actives have a fitted effect of over 60% in size)
# [5] = Primary qHTS for Vero E6 cytotoxicity: counterscreen for inhibitors of SARS-S pseudo-typed particle cell entry (AID 1479150; calls by dose curve)
# [6] = Confirmatory qHTS for VERO E6 Cytotoxicity Assay: Counterscreen for SARS-CoV-2 CPE Assay (AID 1508605; calls by dose curve; note: series mostly up to about 20 µM; nearly all actives have a fitted effect of over 60% in size)
# [7] = Confirmatory qHTS for activators (rescue) of SARS-CoV-2 Cytopathic Effect (CPE) (AID 1508606; calls by dose curve; note: potency is the fitted concentration of half-maximal effect; nearly all actives have a fitted effect of over 70% in size)
# [8] = target: Calcium and integrin-binding protein 1 (Homo sapiens) (UniProt Q99828); experiment: Confirmatory qHTS for Identification of Calcium Integrin Binding Protein 1 (CIB1) Competitor (AID 1508617); note: nearly all actives have a fitted effect of over 65% in size
# Procedure, shortened: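 Fluorescence polarization competition: CIB1-GST (1 uM final) in 5 mM HEPES pH 7.4, 125 mM NaCl, 5 mM CaCl2, 0.01% Tween20 preincubated 15 min RT with compound (up to 114 uM), then FITC-alphaIIb peptide (100 nM) added, 15 min RT.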
smiles,measurement,setting,value
N[C@@H](Cc1ccc(Oc2cc(I)c(O)c(I)c2)c(I)c1)C(=O)O,Potency,[1],inactive
O=c1oc2ccccc2c(O)c1C(CC(O)c1ccc(-c2ccc(Br)cc2)cc1)c1ccccc1 (stereo unspecified),Potency,[1],inactive
NN=C(N)N,Potency,[1],inactive
same,Potency,[2],inactive
same,Potency,[3],inactive
CNCC[C@H](Oc1cccc2ccccc12)c1cccs1,Potency,[4],25.1 µM (active)
same,Potency,[5],inactive
same,Potency,[6],inactive
same,Potency,[7],10 µM (active)
Cc1cccc(C)c1NC(=O)CN1CCCC1=O,Potency,[1],inactive
same,Potency,[2],inactive
same,Potency,[3],inactive
O=C1NCN(c2ccccc2)C12CCN(CC1COc3ccccc3O1)CC2 (stereo unspecified),Potency,[1],inactive
same,Potency,[2],inactive
same,Potency,[3],inactive
C#CCOC(C(=O)OCCN(C)C)(c1ccccc1)c1ccccc1,Potency,[1],inactive
same,Potency,[3],inactive
COc1ccccc1N1CCNCC1,Potency,[1],inactive
same,Potency,[2],inactive
CCc1nn(CCCN2CCN(c3cccc(Cl)c3)CC2)c(=O)n1CCOc1ccccc1,Potency,[5],inactive
CN1C[C@H](CNC(=O)OCc2ccccc2)C[C@@H]2c3cccc4c3c(cn4C)C[C@H]21,Potency,[1],inactive
same,outcome,[8],inactive
same,Potency,[2],44.7 µM (active)
CC1OC(C)OC(C)O1 (stereo unspecified),Potency,[1],inactive
same,Potency,[3],inactive
CCOP(=S)(OCC)Oc1cc(C)nc(C(C)C)n1,Potency,[1],inactive
same,Potency,[3],inactive
CC[N+]1(C)CCCC(OC(=O)C(O)(c2ccccc2)c2ccccc2)C1 (stereo unspecified),Potency,[1],inactive
same,Potency,[3],inactive
CC(=O)[C@H]1CC[C@H]2[C@@H]3CC[C@H]4C[C@](C)(O)CC[C@]4(C)[C@H]3CC[C@]12C,Potency,[1],inactive
same,Potency,[2],inactive
same,Potency,[3],inactive
CCN(CC)CCOC(=O)C(O)(c1ccccc1)c1ccccc1,Potency,[1],inactive
same,Potency,[3],inactive
CNCCC(Oc1ccc(C(F)(F)F)cc1)c1ccccc1 (stereo unspecified),Potency,[5],inactive
same,Potency,[6],inactive
